STK33 kin inh: human STK33 kinase inhibition. inhibition, % at 12.5 µM. hit rate 0.44% among 27,000. ADP-Glo luminescence, MBP substrate; in the data active = inhibition above about 20%; inconclusive = no clear call, values can overlap the other calls
Target sequence (Q9BYT3 whole entry, looked up): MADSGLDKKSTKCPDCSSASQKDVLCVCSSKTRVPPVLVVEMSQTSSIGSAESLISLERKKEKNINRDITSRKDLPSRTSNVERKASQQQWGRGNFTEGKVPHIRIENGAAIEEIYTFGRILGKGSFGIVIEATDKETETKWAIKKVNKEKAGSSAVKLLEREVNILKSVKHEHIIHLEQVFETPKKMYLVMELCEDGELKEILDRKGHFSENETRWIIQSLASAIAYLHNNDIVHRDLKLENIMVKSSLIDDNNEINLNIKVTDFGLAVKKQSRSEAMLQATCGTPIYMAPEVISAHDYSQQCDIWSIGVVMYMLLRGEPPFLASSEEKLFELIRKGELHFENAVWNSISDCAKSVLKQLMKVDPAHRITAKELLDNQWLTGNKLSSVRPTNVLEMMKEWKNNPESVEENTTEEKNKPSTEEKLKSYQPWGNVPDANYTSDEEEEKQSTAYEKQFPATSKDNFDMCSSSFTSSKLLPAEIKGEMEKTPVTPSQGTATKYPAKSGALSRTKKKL
PD-1 reverse act: activators reversing PD-1 mediated T-cell inhibition. primary human CD4 T cells, PD-L1 beads, CellTiter-Glo 96 h. activation, % (no concentration beside the values). 29,000 tested, under 10 active; call rule not given here;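 also: 0% = median vehicle wells and 100% = positive control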
NOMO-1 viab: STK33 inhibitor candidate reducing NOMO-1 cell viability; hit rate 7.5% among 37,000; inhibition, % (test concentration not listed); NOMO-1 AML viability, CellTiter-Glo luminescence, 72 h; AID 2330; in the data active = inhibition above about 80%; inconclusive = no clear call, values can overlap the other calls
Starred values were filed as active, the others as inactive. Many of the other results were omitted from the sample, so hits are more common in it than they were.

Results for N#CCCN(CC1CCCO1)C(=S)NC1CC2C=CC1C2 (centres undefined) ?
PD-1 reverse act: 0; NOMO-1 viab: 21

What do the screens show for `C[C@@H]1CN([C@H](C)CO)C(=O)c2cccc(N(C)C)c2O[C@H]1CN(C)Cc1ccc(-c2ccccc2)cc1`?
PD-1 reverse act: -8; NOMO-1 viab: 86*

How did COc1cc(NC(=O)CSc2nnc(-c3ccncc3)n2-c2ccc(C)cc2)cc(OC)c1 do in these assays?
STK33 kin inh: 1; PD-1 reverse act: -2; NOMO-1 viab: 21

How did COc1c(C2OCC(OC(C)=O)C(OC(C)=O)C2OC(C)=O)c(O)cc2oc(-c3ccc(OC4OC(CO)C(O)C(O)C4O)cc3)cc(=O)c12 (centres undefined) do in these assays?
STK33 kin inh: -2; PD-1 reverse act: -1; NOMO-1 viab: 8

What do the screens show for `O=C1O[C@H](c2ccccc2)[C@H](c2ccccc2)N2[C@H]1[C@@H](C(=O)N1CCCCCCC1)[C@]1(C(=O)Nc3ccc(C#CC4(O)CCCCCC4)cc31)[C@H]2c1ccccc1OCCO`?
STK33 kin inh: 21*

What do the screens show for `CCc1ccc(OCCCn2cc(/C=C3/C(=N)N4C=CSC4=NC3=O)c3ccccc32)cc1`?
PD-1 reverse act: 0; NOMO-1 viab: 54

Results for Cc1oc2c(c1C(=O)N1CCC(C)CC1)C(=O)c1ccccc1C2=O ?
PD-1 reverse act: -6; NOMO-1 viab: 113*

What do the screens show for `COc1ccccc1OCCSc1n[nH]c2nc3ccccc3n12`?
STK33 kin inh: 1; PD-1 reverse act: 0; NOMO-1 viab: 7

How did Cc1ccccc1NC(=O)CSc1cc(C)c2ccccc2n1 do in these assays?
STK33 kin inh: 0; NOMO-1 viab: 10

What do the screens show for `COc1ccccc1NC(=O)C1=C(C)Nc2ncnn2C1c1ccncc1` (centres undefined)?
STK33 kin inh: 0; PD-1 reverse act: 2; NOMO-1 viab: 31

How did COc1ccc(NC(=O)CSc2nnc(-c3ccccc3)c(-c3ccccc3)n2)cc1 do in these assays?
STK33 kin inh: -2; PD-1 reverse act: 2; NOMO-1 viab: -19

What do the screens show for `COc1ccc(C[C@H](N)C(=O)N[C@@H]2[C@@H](CO)OC(n3cnc4c(N(C)C)ncnc43)[C@@H]2O)cc1` (some centres undefined)?
STK33 kin inh: -1; NOMO-1 viab: 108*

Results for C=CCNc1sc(N)c(C#N)c1C(=O)c1ccc(Br)s1 ?
PD-1 reverse act: 0; NOMO-1 viab: -27

What do the screens show for `O=C(CSc1nnc(-c2cccnc2)n1-c1ccccc1)Nc1ccc(Oc2ccccc2)cc1`?
STK33 kin inh: 8; PD-1 reverse act: 1; NOMO-1 viab: 12

What do the screens show for `Cc1ccc2c(c1)c(-c1ccccc1)c(-c1ccccc1)n2CC(O)CN1CCN(CCO)CC1` (centres undefined)?
STK33 kin inh: 0; PD-1 reverse act: -8; NOMO-1 viab: 90*

Results for CO[C@@H]1CC(OC2CCC3(C)C(CCC45CCC(C6=CC(=O)OC6)C(C)(CCC43)C5=O)C2)O[C@H](C)[C@@H]1O[C@@H]1O[C@H](CO[C@@H]2O[C@H](CO)[C@@H](O)[C@H](O)[C@H]2O)[C@@H](O)[C@H](O)[C@H]1O (some centres undefined) ?
STK33 kin inh: 0; PD-1 reverse act: -10; NOMO-1 viab: 119*

Results for COc1ccc(Cn2c(-c3nonc3NC(C)=O)nc3ccccc32)cc1 ?
STK33 kin inh: 2; PD-1 reverse act: -1; NOMO-1 viab: 45

How did C[C@H](CO)N1C[C@H](C)[C@@H](CN(C)Cc2ccc(C(=O)Nc3ccccc3N)cc2)Oc2ccc(NC(=O)Cc3ccccc3)cc2C1=O do in these assays?
PD-1 reverse act: -1; NOMO-1 viab: 4

How did CC(=O)c1cccc(NC(=O)CSc2nnc3c(n2)[nH]c2ccccc23)c1 do in these assays?
STK33 kin inh: 4; PD-1 reverse act: -2; NOMO-1 viab: 59

What do the screens show for `Cc1cc(C)c(S(=O)(=O)N(CC(=O)Nc2ccccc2C(F)(F)F)C2CCCCC2)c(C)c1`?
STK33 kin inh: -2; PD-1 reverse act: 0; NOMO-1 viab: 33

Results for O=C(Nc1ccc(S(=O)(=O)Nc2ncccn2)cc1)c1c(Cl)cccc1Cl ?
STK33 kin inh: -2; PD-1 reverse act: 2; NOMO-1 viab: 5

What do the screens show for `N#CC1=C(N)Nc2onc(-c3cccc(O)c3)c2C1c1ccccc1` (centres undefined)?
PD-1 reverse act: -2; NOMO-1 viab: 40

Results for C[C@@H]1CN([C@@H](C)CO)C(=O)c2cccc(NC(=O)Nc3ccc4c(c3)OCO4)c2O[C@H]1CN(C)CC1CCCCC1 ?
NOMO-1 viab: 83*

Results for COc1ccccc1OC(C)C(=O)NN (centres undefined) ?
PD-1 reverse act: 2; NOMO-1 viab: -1

What do the screens show for `Cc1nc2c([nH]1)C(c1ccc(C(C)C)cc1)C(C#N)=C(N)O2` (centres undefined)?
PD-1 reverse act: -1; NOMO-1 viab: 42

What do the screens show for `CC1(C)CCC[C@]2(C)C1CC=C(CO)[C@H]2CC/C(=C/CO)CO` (some centres undefined)?
STK33 kin inh: -10

Results for COc1ccc(CC(=O)Nc2cccc(-c3nc4cc5ccccc5cc4[nH]3)c2)cc1 ?
PD-1 reverse act: 0; NOMO-1 viab: 135*

Assay outcomes: PubChem BioAssay, Broad Institute
